14 compounds from PubChem BioAssay (NCI) can be followed below.

Test systems include T-47D breast; BT-549 breast; MDA-MB-435 melanoma; SW-620 colon; MCF7 breast; HCT-116 colon; HCC-2998 colon; KM12 colon.
What all share (test): NCI-60 one-dose screen, 48 h (100 = growth as untreated, 0 = no growth, -100 = all killed)
Holding throughout (conditions): 10 µM unless noted

The panel holds about 83,000 compounds, 20% with a hit somewhere; the sample as a whole holds those more often.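 Activity criterion: percent growth below 10, measured after cells in 96-well plates were exposed to a single compound concentration for 48 hours.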 A number with no mark means an inactive call. Active and inactive are the calls of the source.

As to `CCOC(=O)C(=O)Nc1ccc2c(ccn2C(=O)c2cccc(F)c2)c1`, the growth is 99.1% with T-47D breast; 88.8% with BT-549 breast; 100% in the assay with MDA-MB-435 melanoma; 98.7% in the assay on SW-620 colon; 89.6% in the assay with MCF7 breast; 102% in the assay on HCT-116 colon. In addition, the growth with HCC-2998 colon was 103%; with KM12 colon, 98.2%.

With `CC(=O)N(O)CCCCCNC(=O)CCC(=O)N(O)CCCCCNC(=O)CCC(=O)N(O)CCCCCN(CCCCCCCCCC[P+](c1ccccc1)(c1ccccc1)c1ccccc1)CCCCCCCCCC[P+](c1ccccc1)(c1ccccc1)c1ccccc1`, the growth in the assay on T-47D breast was -4.99% (active); with BT-549 breast, -30.7% (active); in the assay on MDA-MB-435 melanoma it was 4.44% (active); in the assay with SW-620 colon, 12.2%; in the assay on MCF7 breast, 5.05% (active); in the assay with HCT-116 colon, 3.76% (active). In addition, the results for the growth in the assay with HCC-2998 colon and in the assay with KM12 colon were 4.2% (active) and 4.3% (active), respectively.

As for `CCCCCCNC(=O)Oc1ccc(/C(=C(/C)c2ccc(OC)cc2)c2ccc(OCCN3CCCCCC3)cc2)cc1`, the growth in the assay on T-47D breast was -19.1% (active); with BT-549 breast, 70.3%; in the assay on MDA-MB-435 melanoma, 24.1%; with SW-620 colon, -41.4% (active); in the assay on MCF7 breast it was -30.3% (active); with HCT-116 colon, -86.6% (active). Also, the growth with HCC-2998 colon is 24.4%; in the assay on KM12 colon, 16.7%.

Regarding `COc1ccc(-c2c3c(cn2Cc2cccc(OC)c2)-c2oncc2CCC3)cc1`, the growth in the assay on T-47D breast was 75.7%; in the assay on BT-549 breast it was 105%; with MDA-MB-435 melanoma, 98.1%; in the assay with SW-620 colon, 96.4%; in the assay on MCF7 breast it was 96.9%; in the assay on HCT-116 colon it was 96.9%. In addition, the growth with HCC-2998 colon is 111%; in the assay with KM12 colon, 83.1%.

For `CC(C)=CCC[C@](C)(O)[C@H]1CC[C@]2(C)[C@@H]1CC[C@@H]1[C@@]3(C)CC[C@H](N)C(C)(C)[C@@H]3CC[C@]12C`, the growth in the assay with T-47D breast is 107%; in the assay on BT-549 breast it was 98.8%; in the assay on MDA-MB-435 melanoma it was 94.2%; in the assay with SW-620 colon, 8.73% (active); in the assay with MCF7 breast it was 3.07% (active); in the assay with HCT-116 colon it was -28.2% (active). Also, the growth in the assay on HCC-2998 colon was 63.3%; in the assay on KM12 colon, 48.9%.

Take `CCc1cc(O)ccc1Nc1cc(-c2ccc(-n3cccn3)cc2)[nH]n1`: the growth in the assay with T-47D breast was 35.7%; in the assay with BT-549 breast it was 85.7%; with MDA-MB-435 melanoma, 33%; in the assay on SW-620 colon, 63.1%; in the assay on MCF7 breast it was 34.3%; in the assay with HCT-116 colon, 39%. The growth in the assay on HCC-2998 colon was 61.5%; in the assay with KM12 colon, 16.6%.

`Cc1ccccc1Nc1nc(SC(C)C)nc(-c2ccccc2)c1C#N`: the growth with T-47D breast was 88.1%; in the assay on BT-549 breast, 97.1%; in the assay with MDA-MB-435 melanoma, 44.9%; in the assay on SW-620 colon it was 43.1%; in the assay on MCF7 breast, 51.6%; with HCT-116 colon, 2.97% (active). Also, the growth was 86.4% in the assay on HCC-2998 colon and 94.2% in the assay on KM12 colon.

Consider `CC1=C(C)C(=O)C(Nc2cccc(C(=O)OC(C)(C)C)c2)=C(Cl)C1=O`, for which the growth with T-47D breast is 4.99% (active); with BT-549 breast, 106%; in the assay on MDA-MB-435 melanoma, 103%; with SW-620 colon, 88.7%; with MCF7 breast it was 46.3%; in the assay with HCT-116 colon, 72.6%. The growth in the assay on HCC-2998 colon was 99%; in the assay with KM12 colon it was 99.2%.

Consider `Cn1cc(C2=C(c3coc4cc(Br)ccc34)C(=O)NC2=O)c2ccccc21`, for which the growth is 70% in the assay with T-47D breast; 82.6% with BT-549 breast; 8.23% (active) with MDA-MB-435 melanoma; 42.1% in the assay on SW-620 colon; 51.2% in the assay with MCF7 breast; 57.4% in the assay with HCT-116 colon. The growth with HCC-2998 colon was 104%; in the assay with KM12 colon, 80.5%.

In the case of `CN(C)c1cccc2c(S(=O)(=O)Nc3cccc(-c4csc(NC(=O)CCCCCN5CCN(CCO)CC5)n4)c3)cccc12`, the growth with T-47D breast was 82.7%; in the assay with BT-549 breast, 87.5%; in the assay on MDA-MB-435 melanoma, 65.6%; in the assay on SW-620 colon it was 98.4%; in the assay with MCF7 breast it was 35.8%; in the assay with HCT-116 colon it was 36.2%. Besides, the growth was 90.3% with HCC-2998 colon and 88.6% in the assay on KM12 colon.

Turning to `CNC(=O)c1cc(N2CCc3cc(NC(=O)Nc4ccc(N5CCN(C)CC5)c(C(F)(F)F)c4)ccc32)ccn1`, the growth is 81.4% in the assay with T-47D breast; 84.9% with BT-549 breast; 82.3% with MDA-MB-435 melanoma; 3.68% (active) in the assay on SW-620 colon; -2.1% (active) in the assay on MCF7 breast; -47.2% (active) in the assay on HCT-116 colon. Further, the results for the growth in the assay with HCC-2998 colon and with KM12 colon were 84.9% and 29.5%, respectively.

As for `O=C(CSc1nc2ccccc2c(=O)n1-c1ccc(Cl)c(Cl)c1)Nc1ccc(S(=O)(=O)Nc2ccc(Cl)nn2)cc1`, the growth in the assay with T-47D breast is 85.9%; with BT-549 breast it was 94.4%; in the assay with MDA-MB-435 melanoma it was 97.8%; in the assay with SW-620 colon, 89.7%; with MCF7 breast, 95.6%; in the assay on HCT-116 colon it was 92%. Further, the growth in the assay with HCC-2998 colon is 95.1%; in the assay on KM12 colon, 102%.

Regarding `CN1CCN(Cc2ccc(NC(=O)c3cncc(C#Cc4cnc5ccc(N6CCOCC6)nn45)c3)cc2C(F)(F)F)CC1`, the growth with T-47D breast is -5.39% (active); with BT-549 breast it was -71.7% (active); in the assay on MDA-MB-435 melanoma it was -65% (active); with SW-620 colon, -19.2% (active); with MCF7 breast, -69% (active); in the assay with HCT-116 colon, -76.2% (active). Also, the growth with HCC-2998 colon was -33.2% (active); in the assay with KM12 colon, -46.2% (active).

For `O=C(COc1ccc(/C=C2\C(=O)Nc3cc(Cl)ccc32)cc1)Nc1ccc(Cl)cc1`, the growth with T-47D breast was 68%; in the assay with BT-549 breast, 70.3%; in the assay on MDA-MB-435 melanoma it was 51.2%; in the assay with SW-620 colon it was 55.3%; with MCF7 breast it was 47.1%; in the assay on HCT-116 colon, 54.8%. Further, the growth is 96.1% in the assay with HCC-2998 colon and 36.4% in the assay on KM12 colon.
